Compound activity from PubChem.
The list is not random: actives were taken first. Their share in the collection is about 21%.
Pf growth 96h: P. falciparum growth inhibition at 96 hour, primary screen for plastid delayed-death inhibitors. P. falciparum luciferase reporter growth, 96 h. Potency, µM (series often up to 28.7 µM), hits mostly inhibitors. 6.9% of 320,000 active. AID 504834
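Luminescence readout: decreased luciferase signal marks inhibited growth of reporter-expressing P. falciparum in infected red cells (2% hematocrit, 0.05% parasitemia final), exposed to compound two generations (96 h, 37 C, 5% CO2).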
HCV inhibitor: blocks hepatitis C virus | Huh7.5.1 HCVcc-Cre infection, luciferase reporter, 44 h | Potency, µM (top dose mostly 41.8 µM), actives largely listed as inhibitors | 3.4% of 340,000 active
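Antiviral activity was scored by luciferase reporter output from cells infected with HCVcc-Cre (~0.5 moi) in presence of compound, 44 h infection period, cells seeded 1,000/well 4 h prior.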
AMA1-RON2 inh: AMA1-RON2 (P. falciparum) interaction inhibition; AlphaScreen AMA1-biotinylated RON2 peptide binding; Potency, µM (series often up to 58.2 µM), hits mostly inhibitors; 0.2% of 360,000 active; note: nearly all actives have a fitted effect of over 45% in size
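AMA1 (3D7) with his tag at 25 nM final met compounds first, then biotinylated RON2 peptide at 25 nM; detection used donor plus acceptor beads, 10 µg/mL apiece, read by AlphaScreen after 30 min at room temperature.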
CHX counter: affects cycloheximide protein synthesis inhibition readout, counter-screen; cell reporter, cycloheximide protein synthesis inhibition counterscreen; max response, %; 12% of 300,000 active; AID 2314; in the data active = max response mostly above about 13%, no sharp cut-off; inactive = mostly below about 14%; note: read at 38.3 µM for the half of the compounds with a filed dose
Pf growth 48h: P. falciparum growth inhibition at 48 hours (one generation); 5.9% of 310,000 active; Potency, µM (top dose mostly 28.7 µM), actives largely listed as inhibitors; P. falciparum luciferase growth in erythrocytes, 48 h; AID 504832
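Cell-based growth assay: transgenic P. falciparum expressing firefly luciferase, cultured in red cells within RPMI 1640 containing 0.5% w/v Albumax, 24 mM bicarbonate and gentamycin. A drop in luciferase activity indicates inhibition.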
Shiga inhibitor: Shiga toxin inhibition | 9.2% of 290,000 active | Vero cells, Shiga toxin protein synthesis inhibition reporter | inhibition, % at 38.7 µM; in the data active = inhibition mostly above about 28%, no sharp cut-off; inactive = mostly below about 43%
Of the large screens only hits and unclear results are named; the others gave an inactive call. Unless noted, calls come from the whole dose curve; as a rule, active = well fitted curve in the direction sought with a large enough effect; inconclusive = small, poorly fitted or top-dose-only effect, or another doubt; inactive = no such curve, though single readings can be large; an effect the other way counts as inactive or inconclusive.

COc1ccc(C2C(C(N)=O)=C(C)Nc3ncnn32)cc1 (stereo not drawn)	CHX counter 22.2
CCOC(=O)C1CCCN(C(=O)c2cc3nc(-c4cccc(OC)c4)cc(C(F)(F)F)n3n2)C1 (stereo not drawn)	HCV inhibitor inconclusive, Pf growth 48h 11.7µM (no result: Pf growth 96h)
COc1ccc(S(=O)(=O)N(C)C)cc1NC(=O)Cc1ccc(S(=O)(=O)N2CCOCC2)s1	Pf growth 96h inconclusive, Pf growth 48h inconclusive (no result: CHX counter, Shiga inhibitor)
NNc1nc(-c2ccccc2Cl)nc2ccccc12	none (no result: Shiga inhibitor)
CO[C@@H]1CN(C)C(=O)c2ccc(NS(=O)(=O)c3c(C)noc3C)cc2OC[C@@H](C)NC[C@@H]1C	none (no result: Pf growth 96h, HCV inhibitor, CHX counter, Pf growth 48h, Shiga inhibitor)
C/C(CCc1ccccc1)=N\NC(=O)c1ccccc1	CHX counter 30, Shiga inhibitor 90
COc1ccc(NC(=O)CSc2ccc(-c3sc(C)nc3C)nn2)cc1OC	Pf growth 96h 13.1µM, HCV inhibitor inconclusive, Pf growth 48h inconclusive
Cc1ccc(S(=O)(=O)CCC(=O)OCC(=O)N(C)c2ccccc2)cc1	none (no result: Pf growth 96h, CHX counter, Pf growth 48h, Shiga inhibitor)
COC(=O)c1sc(N2C(=O)C(O)=C(C(=O)c3ccc(C)o3)C2c2ccc(OC)c(OC)c2)nc1C (stereo not drawn)	none
CN(C)CCNc1cc(-c2ccncc2)nc2ccccc12	Pf growth 96h 3.29µM, Pf growth 48h 11.7µM
COc1cc2c(cc1OC)C(C(=O)Nc1ccc(F)c(Cl)c1)CC(=O)N2 (stereo not drawn)	none
COc1cc2sc3cc(NCc4ccc(C)o4)ccc3c(=O)c2cc1OC	HCV inhibitor 3.5µM (no result: Pf growth 96h, CHX counter, Pf growth 48h, Shiga inhibitor)
CCc1ccc(C(=O)Nc2nnn(CC)n2)cc1	CHX counter 11.2
Cc1ccc(NC(=S)N2CCN(S(=O)(=O)c3ccccc3)CC2)cc1	Pf growth 96h inconclusive
COc1cccc(C2CCCCN(C)C2=O)c1 (stereo not drawn)	Pf growth 48h inconclusive
Cc1cc(N2CCOCC2)n2nc(-c3cccc(F)c3)cc2n1	HCV inhibitor inconclusive
COc1cc(CNC(=O)c2cc(-c3cc(Cl)ccc3C)n[nH]2)cc(OC)c1	none (no result: Pf growth 96h, HCV inhibitor, CHX counter, Pf growth 48h, Shiga inhibitor)
O=[N+]([O-])c1cccc(-c2nc(NCc3ccccc3)c3ccccc3n2)c1	HCV inhibitor inconclusive, Pf growth 48h inconclusive
CCOC(=O)C1(CCc2ccccc2)CCN(C(=O)C2=C(C)OCCO2)CC1	Pf growth 96h inconclusive, CHX counter 22, Shiga inhibitor 42
COc1ccc(NC(=O)C2(C)Cc3c(-c4cccc(C(N)=O)c4)ccnc3O2)cn1 (stereo not drawn)	none (no result: Pf growth 96h, HCV inhibitor, CHX counter, Pf growth 48h, Shiga inhibitor)
Cc1[nH]c2ccccc2c1-c1nc2ccccc2[nH]1	HCV inhibitor inconclusive, CHX counter 48, Pf growth 48h inconclusive, Shiga inhibitor 56
COc1ccc(CCNc2nc(-c3sc(C)nc3C)cs2)cc1OC	Pf growth 96h inconclusive, HCV inhibitor 12.6µM, AMA1-RON2 inh inconclusive (no result: Pf growth 48h)
CCn1nnc(NC(=O)c2cc3ccccc3o2)n1	CHX counter 30.2, Shiga inhibitor 80.6 (no result: Pf growth 96h)
Cc1ccc(-c2nc3ccccc3[nH]2)s1	HCV inhibitor inconclusive, CHX counter 52, Shiga inhibitor 64
COc1ccc(-c2csc(NC(=O)C3CCCO3)n2)cc1 (stereo not drawn)	HCV inhibitor inconclusive, CHX counter 43, Shiga inhibitor 82
COc1ccc2nc(NC(=O)CCc3cc(OC)c(OC)c(OC)c3)sc2c1	Pf growth 96h 9.3µM, HCV inhibitor inconclusive, Pf growth 48h inconclusive
CCC(/C=C1\Sc2ccc(OC)cc2N1CC)=C\c1sc2ccc(OC)cc2[n+]1CCCS(=O)(=O)[O-]	Pf growth 96h inconclusive, HCV inhibitor inconclusive, AMA1-RON2 inh inconclusive, Pf growth 48h inconclusive
Cc1ccc(S(=O)(=O)Nc2csc(C)c2C(=O)O)cc1	none
COc1cc(CN2C[C@@H](CO)O[C@@H](n3cnc4c(N(C)C)ncnc43)C2)cc(OC)c1OC	none (no result: Pf growth 96h, HCV inhibitor, CHX counter, Pf growth 48h, Shiga inhibitor)
O=C(C[n+]1cc(Br)cc(Br)c1)c1ccccc1	Pf growth 96h 0.165µM
COc1ccc(CNc2nc(-c3ccccc3)nc3ccccc23)cc1OC	Pf growth 96h inconclusive, Pf growth 48h inconclusive
Cc1cc(C(=O)O)c(C)n1-c1ccccc1	none (no result: Pf growth 48h)
CN(C)CCCn1c(N)c(S(=O)(=O)c2ccccc2)c2nc3ccccc3nc21	none
Nc1ccc(Br)c2c1C(=O)c1ccccc1C2=O	HCV inhibitor 10µM, AMA1-RON2 inh inconclusive, CHX counter 28, Pf growth 48h inconclusive
CCOc1ccc(C2C(C(=O)c3ccc(C)o3)=C(O)C(=O)N2c2nc(C)c(C(=O)OC)s2)cc1 (stereo not drawn)	CHX counter 26, Shiga inhibitor 47
Cc1cc(C(=O)CSc2nnc(-c3ccccc3)o2)c(C)n1CC1COc2ccccc2O1 (stereo not drawn)	Pf growth 96h 3.3µM, Pf growth 48h inconclusive, Shiga inhibitor 39
CCc1cc(SC#N)cc(C)c1N	Pf growth 96h 3.3µM, Pf growth 48h 8.3µM
O=C(COc1ccccc1F)Nc1ccc(-c2nc3ccccc3s2)cc1	none (no result: HCV inhibitor, AMA1-RON2 inh, CHX counter, Shiga inhibitor)
COc1ccc(NC(=O)c2ccc(-c3ccc(-c4noc(C)n4)cc3C)cc2)cc1N1CCN(C)CC1	Pf growth 96h 2.62µM, HCV inhibitor inconclusive, AMA1-RON2 inh inconclusive, Pf growth 48h 3.29µM (no result: CHX counter, Shiga inhibitor)
C/C=C/C(=O)N[C@@H]1c2ccccc2CC[C@@H]1OCc1ccccc1	none (no result: Pf growth 96h, CHX counter, Pf growth 48h, Shiga inhibitor)
CCOC(=O)C1CCCN(C(=O)c2cnn3c(C(F)(F)F)cc(-c4ccccc4)nc23)C1 (stereo not drawn)	Pf growth 48h 9.28µM (no result: Pf growth 96h)
CN(CC(=O)Nc1ccccc1C(=O)NC1CC1)Cc1ccco1	none (no result: CHX counter, Shiga inhibitor)
COc1ccc(NC(=O)c2cc(-c3cc(Cl)ccc3C)n[nH]2)cn1	none (no result: Pf growth 96h, HCV inhibitor, CHX counter, Pf growth 48h, Shiga inhibitor)
COc1cccc(C(=O)Nc2nnc(-c3ccc(F)cc3)o2)c1	Pf growth 48h inconclusive
COc1ccc(-c2cc3ccccc3n2CC(O)Cn2nc(C)cc2C)cc1 (stereo not drawn)	HCV inhibitor inconclusive, Pf growth 48h 2.3µM
O=[N+]([O-])c1cccc(-c2ccc(CN3CCCCC3)o2)c1	none (no result: Shiga inhibitor)
CNC(=O)Nc1ccc(Cl)cc1	CHX counter 20.7
Cc1onc(-c2ccccc2Cl)c1C(=O)Nc1ccccc1	none
CC(=O)c1cc(C#N)c(SCc2ccccc2)nc1C	CHX counter 32 (no result: Pf growth 48h)
COCc1ccc(C(=O)N2CCCC(N3CCN(c4ccc(F)cc4)CC3)C2)o1 (stereo not drawn)	Pf growth 48h inconclusive
CCCC(=O)N1CCN(c2ccc(NC(=O)c3ccc(Br)o3)cc2)CC1	none (no result: Pf growth 96h)
Cc1ccc(C(=O)NNC(=S)Nc2cccc3ccccc23)s1	CHX counter 30, Shiga inhibitor 67
